Assay outcomes from PubChem.
HTT aggregate: mutant huntingtin aggregation inhibition; PC12 HttQ103-GFP aggregates, Acumen cytometry, 40 h; Potency, µM (titrated, usually from 46.1 µM), for the others: at the highest dose activity change, negative = inhibition, usual class: inhibitors; 1.1% of 220,000 active; note: % is set by controls: 0 for no effect and ±100 for the full control effect; nearly all actives have a fitted effect of over 60% in size
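Steps: seed 1500 PC12 HTTQ103-GFP cells/well; add tebufenozide, 100 nM final; add compound titration; add ATPLite reagent; quantify GFP aggregates by laser scanning cytometry.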
Lamin A splicing: modulators of lamin A splicing | HeLa LMNA splicing GFP/RFP minigene ratio, 48 h | Potency, µM (top dose mostly 46.1 µM), for the others: top-dose ratio change, negative = inhibition, hits mostly inhibitors | 0.01% of 200,000 active | AID 1487; active = well fitted inhibition curve with a large enough effect in the signal ratio, with a control signal flat, not every such curve was filed as active; inconclusive = small, poorly fitted or top-dose-only effect, or effect the other way, or a change in a side signal; the % refers to the signal ratio; note: % is set by controls: 0 for no effect and ±100 for the full control effect
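S3 HeLa stable clones carrying a lamin A-EGFP splicing minigene plus DsRed2 were seeded at 600 cells/well in Opti-MEM with 2% FBS, pin-dosed and incubated 48 h at 37°C. Acumen cytometry (488 nm) gave the GFP/RFP total-intensity ratio.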
ALDH1A1 block: inhibitors of human aldehyde dehydrogenase 1A1 | P00352 | Purified ALDH1A1, NADH fluorescence, propionaldehyde substrate | 7.3% of 220,000 active | Potency, µM (doses to about 75.3 µM), inactives show top-dose activity, negative = inhibition, actives largely listed as inhibitors; active = well fitted inhibition curve with a large enough effect, not every such curve was filed as active; inconclusive = small, poorly fitted or top-dose-only effect, or another doubt; inactive = no such curve, though single readings can be large or run the other way;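 note: plate controls were no enzyme wells and a reference inhibitor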
HPGD block: inhibitors of human 15-hydroxyprostaglandin dehydrogenase (HPGD); P15428; purified HPGD, NADH fluorescence kinetic, PGE2 substrate; Potency, µM, inactives show at the highest dose activity change, negative = inhibition, most hits filed as inhibitors; 4.3% of 150,000 active; AID 894; active = well fitted inhibition curve with a large enough effect, not every such curve was filed as active; inconclusive = small, poorly fitted or top-dose-only effect, or another doubt; inactive = no such curve, though single readings can be large or run the other way; note: % is set by controls: 0 for no effect and ±100 for the full control effect
Target sequence (P15428 whole entry, looked up): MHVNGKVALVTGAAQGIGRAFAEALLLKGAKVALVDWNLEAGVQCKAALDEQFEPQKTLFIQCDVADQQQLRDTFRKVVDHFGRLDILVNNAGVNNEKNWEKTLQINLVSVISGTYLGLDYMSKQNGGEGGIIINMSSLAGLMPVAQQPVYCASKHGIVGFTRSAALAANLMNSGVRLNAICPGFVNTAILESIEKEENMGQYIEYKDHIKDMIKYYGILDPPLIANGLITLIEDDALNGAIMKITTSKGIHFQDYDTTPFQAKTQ
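20 nM HPGD preincubated 15 min at room temperature with compound in 50 mM Tris-HCl pH 8, 0.01% Tween 20. Started with 1 mM NAD+ and 30 uM prostaglandin E2; NADH fluorescence (360/450 nm) read 5 times over 30-s intervals, last minus first.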
HTT cytoprotect: cytoprotection in Huntington HTT-Q103 PC12 cell model. PC12 HTT-Q103 induced, cytoprotection, ATP luminescence, 40 h. Potency, µM (doses to about 56.4 µM), inactives show cytoprotection (ATP increase), hits mostly activators. 0.14% of 230,000 active; note: % of control where 0% means no effect; nearly all actives have a fitted effect of over 45% in size
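Stable PC12 Q103-GFP cells in serum-supplemented, phenol red-free DMEM; induction by tebufenozide at 100 nM final; compound dose series; cell viability quantified luminescently from ATP.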
KinaseGlo FLuc: blocks Kinase-Glo luciferase, a counter-screen artifact; Q27757; Kinase-Glo luciferase, ATP luminescence, 8 min; Potency, µM (titrated, usually from 38.3 µM), inactives show top-dose activity change, negative = inhibition, hits mostly inhibitors; 0.28% of 200,000 active; AID 1379; note: % is set by controls: 0 for no effect and ±100 for the full control effect; nearly all actives have a fitted effect of over 60% in size
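Recombinant Kinase-Glo luciferase, 10 uM ATP (linear range), luciferin; imidazole pH 7.2 / KCl / MgCl2 / Tween / BSA buffer; 8 min RT; luminescence.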
Numbers without * were called inactive; u = inconclusive; x = no result given; [ ] = dose if it differs, or a comment. This is a sample that favours compounds with a hit; in the whole collection about 9% have one here. Unless noted, calls come from the whole dose curve; as a rule, active = well fitted curve in the direction sought with a large enough effect; inconclusive = small, poorly fitted or top-dose-only effect, or another doubt; inactive = no such curve, though single readings can be large; an effect the other way counts as inactive or inconclusive. Potency is the fitted concentration of half-maximal effect.

SMILES	HTT aggregate	Lamin A splicing	ALDH1A1 block	HPGD block	HTT cytoprotect	KinaseGlo FLuc
CC(=O)Nc1ccc(C2=NNC(=Nc3ccc(S(=O)(=O)N4CCOCC4)cc3)SC2)cc1	-26.1%[9.22 µM]	x	x	x	7.0%[10 µM]	x
c1ccc(CC2CCN(c3nnnn3-c3ccccc3)CC2)cc1	u	u	8.91µM*	-21.0%	3.1%[10 µM]	0.7%
CC(C)C(=O)N(Cc1cc2ccccc2[nH]c1=O)C(C)(C)C	-11.8%	6.4%	4.3%	-13.4%	-1.7%	-3.0%
O=C(NCCOc1ccccc1)C1CCCN1C(=O)c1cccs1 (stereo not given)	10.3%	5.5%	-6.8%	-0.7%	17.9%[10 µM]	-0.3%
COCCCN=C1NN=C(c2cc(C)n(Cc3ccccc3Cl)c2C)CS1	-28.8%	x	25.1µM*	x	-12.5%[10 µM]	-3.2%
CCc1ccc(NC(=O)c2cc(S(=O)(=O)N3CCCC3)ccc2F)cc1	x	-17.9%[46 µM]	x	x	x	x
O=C(Nc1ccc2c(c1)OCO2)c1ccc(N2CCCC2)c([N+](=O)[O-])c1	-8.2%	u	15.8µM*	-21.2%	23.1%[10 µM]	0.6%
CC(C)NS(=O)(=O)c1ccc(CCC(=O)Nc2ccc3c(c2)OCO3)cc1	-11.6%	-12.1%	0.398µM*	-12.3%	9.5%	-0.9%
CCN(c1ccccc1)S(=O)(=O)c1ccc(NC(=S)NC(=O)c2ccc(Br)o2)cc1	-19.6%	20.7%	u	-4.9%	-28.5%	1.6%
CC(C)Cc1csc(NC(=O)c2ccccc2Cl)c1C(=O)O	2.2%	u	u	14.1µM*	-15.2%[10 µM]	3.1%
Cc1ccccc1NC(=O)CN1C(=O)NC2(CCCCC2)C1=O	-7.4%	5.1%	1.0%	-7.6%	-10.1%[10 µM]	-2.6%
COc1cccc(CC2CC(=O)N(c3ccc4c(C)cc(=O)oc4c3)C2=O)c1 (stereo not given)	6.4%	u	1.41µM*	x	-24.9%	1.5%
O=C(COc1ccccc1)NNC(=S)NC(=O)c1ccc(Cl)cc1Cl	-6.2%	u	7.94µM*	35.5µM*	-5.4%[10 µM]	0.9%
Cc1ccc(/C=N/n2c(C3CCCCC3)n[nH]c2=S)s1	1.4%	-9.2%	-3.4%	11.2µM*	12.3%[10 µM]	4.5%
Cc1ccc(S(=O)(=O)Nc2cc(C(C)C)c(O)cc2C)cc1	-1.5%	u	2µM*	-7.9%	-4.0%	5.3%
Cc1ccc2c(c1)NC(=O)C(CC(=O)NCCCN1CCN(c3cc(Cl)ccc3C)CC1)O2 (stereo not given)	-7.5%	u	-8.9%	-20.7%	-11.5%[10 µM]	8.4%
O=[N+]([O-])c1ccc(/C=C/c2ccncc2)cc1	-9.9%[9.22 µM]	x	x	x	1.6%[10 µM]	x
COc1cc(C(=O)O)cc(OC)c1OCc1cc(C(=O)O)oc1C	1.4%	-3.1%	13.2%	-15.1%	3.2%	11.0%
CN(C)C(=S)Nn1c(-c2ccccc2)nc2ccccc2c1=O	-0.6%	-2.2%	-2.0%	-0.7%	14.7%[10 µM]	-0.1%
O=C(Nc1ccc2c(c1)OCO2)c1ccc(NC2CC2)c([N+](=O)[O-])c1	8.6%	-29.7%	-4.2%	-15.2%	-4.6%[1.9 µM]	1.9%
Cc1csc(NC(=O)C2CC(=O)N(Cc3ccco3)C2)n1 (stereo not given)	0.631µM*	-11.1%[46 µM]	1.4%	x	1.12µM*	-2.9%
CC(C)Cn1c(N)c(C(=O)CSc2ccc3c(c2)OCCO3)c(=O)n(C)c1=O	2µM*	u	0.3%	-7.2%	-26.1%	-0.3%
COC1=C(OC)C(=O)C(CCCCCCCCCCO)=C(C)C1=O	u	u	x	x	-380.8%	x
N#Cc1cc(C(=O)c2cc(Br)ccc2O)cn(C2CC2)c1=O	u	u	14.1µM*	17.8µM*	-26.3%[10 µM]	1.6%
O=C(COC(=O)c1ccccc1NCc1ccco1)Nc1ccc2c(c1)OCO2	6.9%	u	u	u	-15.5%	1.3%
